An excerpt weighted towards active compounds, which were near 3.9% of everything screened.
GDH-TPI counter-1: inhibits GDH-TPI coupling enzymes, artifact for Mtb FBA screen. GDH-TPI coupled enzyme counterscreen, NADH absorbance. inhibition, % at 4.8 µM. hit rate 1.2% among 360,000. AID 588335; in the data active = inhibition above about 30%;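 note: 0% = DMSO wells and 100% = wells lacking the enzyme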
Mtb FBA inh: inhibits M. tuberculosis FBA enzyme; P9WQA3; purified M. tuberculosis FBA, fluorescence read-out; inhibition, % at 1 µM; hit rate 2.3% among 360,000; AID 588726;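 note: 0% = vehicle and 100% = reference inhibitor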
Target sequence (P9WQA3 whole entry, looked up): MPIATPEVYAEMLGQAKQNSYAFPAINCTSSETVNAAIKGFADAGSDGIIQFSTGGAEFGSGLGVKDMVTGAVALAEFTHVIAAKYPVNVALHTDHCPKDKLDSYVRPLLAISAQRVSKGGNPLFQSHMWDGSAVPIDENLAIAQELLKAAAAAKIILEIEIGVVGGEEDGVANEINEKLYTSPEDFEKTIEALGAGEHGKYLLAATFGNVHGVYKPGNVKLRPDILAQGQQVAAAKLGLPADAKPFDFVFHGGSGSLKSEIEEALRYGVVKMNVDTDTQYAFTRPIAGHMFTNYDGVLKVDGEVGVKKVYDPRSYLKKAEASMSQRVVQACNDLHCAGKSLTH
Vc quorum ag: quorum light induction in luxS cqsA deficient V. cholerae | V. cholerae BH1578 lux reporter, luminescence, 6 h | activation, % at 18.7 µM | hit rate 0.16% among 350,000 | AID 588436; in the data active = activation mostly above about 9.7%, no sharp cut-off
SARS 3CLpro inh: SARS-CoV 3CLpro protease inhibition; P0C6X7; recombinant SARS-CoV 3CLpro, quenched FRET peptide cleavage; inhibition, % at 6 µM; hit rate 0.14% among 290,000; AID 1706; in the data active = inhibition above about 12%
PrPC surface inh: reduces human prion protein on the cell surface. P04156. cell surface PrPC, TR-FRET read-out. inhibition, % at 13.8 µM. hit rate 0.43% among 370,000; in the data active = inhibition above about 24%; note: 0% = median of the test wells and 100% = reference compound wells
Mtb FBA inh conf: confirmation of M. tuberculosis fructose-bisphosphate aldolase inhibitors; inhibition, % at 1 µM; purified M. tuberculosis FBA, fluorescence read-out; shares compounds with Mtb FBA inh; hit rate 78% among 5,600; AID 651616;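 note: 0% = vehicle wells and 100% = reference inhibitor wells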
GDH-TPI counter-2: counter-screen for M. tuberculosis FBA inhibitors: GDH-TPI coupled enzyme inhibition. hit rate 81% among 5,600. shares compounds with Mtb FBA inh. inhibition, % at 1 µM. GDH-TPI coupled enzyme counterscreen, fluorescence; in the data active = inhibition above about 10%
GDH-TPI dose: GDH-TPI dose response counter-screen for Mtb FBA. shares compounds with Mtb FBA inh. GDH-TPI coupled enzyme assay, fluorescence, artifact counterscreen. IC50, µM. hit rate 79% among 170; call rule not given here
* = called active by the depositor; i = inactive; · = not tested or not shown; + = active, no number. Cut-off read from the data, not from the text of the source, unless noted: active = inhibition above about 27%; inactive = the rest.

SMILES | GDH-TPI counter-1 | Mtb FBA inh | Vc quorum ag | SARS 3CLpro inh | PrPC surface inh | Mtb FBA inh conf | GDH-TPI counter-2 | others
Cc1ccc(S(=O)(=O)NCCc2cn3nc(C)c(C)nc3n2)cc1C | 15.7 | 64.2* | -2.5 | -0.9 | -6.0 | 159.2* | 159.0*
O=C(Oc1ccc2c3c(c(=O)oc2c1)CCCC3)c1cccs1 | 6.6 | 81.6* | -0.3 | 2.1 | -1.1 | + | +
CCOC(=O)NN1C(=O)c2ccccc2NC1C (stereo unspecified) | 0.3 | 72.5* | -0.6 | -2.1 | 7.2 | 146.3* | 116.4*
Cc1ccc2nc(-c3ccccn3)[nH]c2c1 | 9.6 | 5.1 | -0.2 | -4.9 | 1.5 | · | ·
COc1ccc(/C=C/c2nnc(NC(=O)CSc3ccc(C)cc3)s2)cc1 | -6.0 | 2.2 | -2.8 | 4.9 | 6.0 | · | ·
Cc1ccc(CNC(=O)CN(C(=O)C2(C)CC(=O)N=C3C=CC=CN32)c2ccccc2)cc1 (stereo unspecified) | 2.3 | 73.7* | -0.3 | 0.1 | -6.5 | -1.2 | -2.1
COc1cc2sc3cc(NCc4ccc(C)o4)ccc3c(=O)c2cc1OC | 19.8 | 32.8* | -1.4 | · | -3.7 | 131.3* | 125.8*
CCC(C)n1c(/C=C/c2ccccc2)nc2ccccc21 (stereo unspecified) | 17.5 | 32.9* | 0.8 | -2.5 | 2.2 | 52.6* | 31.9*
Cn1c(O)c(C=Nc2ccc(F)cc2)c(=O)[nH]c1=O | 22.9 | -2.9 | -0.1 | -0.2 | 1.1 | · | ·
O=C(COc1cc2oc(=O)c3c(c2cc1Cl)CCCC3)N1C[C@H]2C[C@@H](C1)c1cccc(=O)n1C2 | 20.6 | 35.1* | -0.4 | 2.8 | 0.6 | 121.8* | 87.4*
CCC(NC(=O)c1ccccc1O)c1ccccc1 (stereo unspecified) | -1.4 | 43.1* | i | 1.5 | 2.4 | 168.0* | 119.5*
O=C(c1cc(-c2ccc(Cl)s2)nc2ccccc12)N1CCCC1 | 10.3 | 57.8* | -0.2 | -2.3 | -9.1 | 154.6* | 143.7*
Cc1cc(C(=O)Nc2ccc(Cl)c(S(=O)(=O)N3CCOCC3)c2)c2ccccc2n1 | -3.8 | -2.3 | i | · | -7.0 | · | ·
Cc1ccc(Cn2c(=N)c(C(=O)NC3CCCCC3)cc3c(=O)n4ccccc4nc32)cc1 | -3.4 | 24.4 | -0.4 | -1.9 | -12.9 | · | ·
COc1cc2c(cc1NC(=S)Nc1cccc(C)c1)oc1ccccc12 | 31.0* | 86.7* | i | -2.3 | -0.1 | 11.7 | -4.2 | GDH-TPI dose=>10
Cc1c(OCC(=O)N2CCC(C(N)=O)CC2)ccc2c3c(c(=O)oc12)CCC3 | 17.6 | 16.7 | -0.5 | -1.5 | 5.6 | · | ·
Cc1c(Cl)cccc1NC(=S)N1CCCCCC1 | 3.8 | 0.7 | i | 5.7 | -2.1 | · | ·
CCc1cc(=O)oc2c(C)c(OCC(=O)N3CCC[C@@H]3C(=O)O)ccc12 | 8.3 | 58.4* | -0.5 | 0.5 | 2.2 | 10.7 | 5.7 | GDH-TPI dose=2.97*
O=C1[C@H]2[C@@H](c3ccccc3)N[C@]3(CCCN(Cc4ccc(Br)cc4)C3=O)[C@H]2C(=O)N1Cc1ccccc1 | 6.2 | 3.3 | -2.1 | · | -0.9 | · | ·
CCCCn1c(NC(=O)c2ccccc2)c(C#N)c2nc3ccccc3nc21 | 15.1 | 19.9 | 4.0 | 1.7 | -6.5 | · | ·
N#Cc1cnc(NN)nc1 | 9.6 | 0.5 | 1.1 | 2.2 | -3.6 | · | ·
Nc1cc(Cl)ccc1C(=O)OCC(=O)NCC1CCCO1 (stereo unspecified) | 15.3 | 52.6* | -3.3 | · | 7.1 | 106.4* | 74.3*
Nc1nc2n(n1)C(c1cccs1)CC(c1ccc(F)cc1)N2 (stereo unspecified) | 0.3 | 13.0 | -0.3 | 4.2 | -3.3 | · | ·
COc1ccc(/C(N)=N/OC(=O)/C=C/c2ccccc2)cc1 | 2.9 | 0.7 | -0.3 | 3.0 | 8.5 | · | ·
CC(Sc1nc2ccccc2c(=O)n1C)C(=O)N(C)C1CCCCC1 (stereo unspecified) | -6.5 | -2.9 | -1.4 | · | 18.9 | · | ·
SMILES | GDH-TPI counter-1 | Mtb FBA inh | Vc quorum ag | SARS 3CLpro inh | PrPC surface inh | Mtb FBA inh conf | GDH-TPI counter-2 | others
O=C(O)CCC(=O)NN1C(=O)c2ccccc2NC1c1ccco1 (stereo unspecified) | 1.3 | 32.3* | -0.6 | 0.3 | 4.6 | -3.5 | -3.9
COc1ccc(CCNC(=O)c2ccc3c(c2)N(Cc2ccc(C)cc2)CCS3)cc1OC | 8.6 | 54.2* | -0.5 | 2.4 | · | 64.2* | 51.2*
CCN(CC)c1ccc(/C=N/NC(=O)c2cccc(S(=O)(=O)N3CCOCC3)c2)c(O)c1 | 18.3 | -8.4 | 0.0 | -4.3 | 3.6 | · | ·
C=C(C)c1cccc(C(C)(C)NC(=O)N2CCN(CC)CC2)c1 | -8.9 | 1.7 | -0.6 | 2.3 | 3.5 | · | ·
CCCCCCC(=O)N=Nc1c(O)[nH]c2ccc([N+](=O)[O-])cc12 | 2.1 | 3.4 | 0.3 | 1.4 | -4.6 | · | ·
CC(C)(C)NS(=O)(=O)c1cc(C(=O)Nc2sccc2C#N)ccc1Cl | 28.8 | -3.1 | -0.3 | -1.8 | -2.2 | · | ·
CCOC(=O)N1CCC(Nc2c(N3CCN(c4cc(Cl)ccc4C)CC3)c(=O)c2=O)CC1 | 13.9 | 2.4 | -0.1 | -2.9 | -16.4 | · | ·
CC1(C)CC(NC(=O)C(Cl)(Cl)Cl)CC(C)(C)N1 | -9.2 | 0.4 | -0.4 | 0.9 | 8.1 | · | ·
Cc1cc(C)c2nc(NCCCNC(=S)NCCCN(C)C)c(C#N)cc2c1 | 0.9 | 58.5* | 0.2 | -1.7 | 3.3 | 52.2* | 42.8*
CN(C)S(=O)(=O)c1ccc(NC(=O)CCCNC(=O)c2ccc(Cl)cc2)cc1 | -7.3 | 24.1 | i | 8.8 | 1.5 | · | ·
CN(C(=O)CSc1nc2ccccc2o1)C1CCCCC1 | 14.5 | -3.3 | 0.2 | · | 1.6 | · | ·
O=C(N/N=C/c1ccc(Cl)cc1)c1cc2c(s1)-c1ccccc1CC2 | 11.8 | 4.2 | -0.9 | 0.0 | -5.8 | · | ·
COc1ccc2cc3cc(C(=O)Nc4ccc(F)cc4)sc3nc2c1 | · | · | · | · | -21.0 | · | ·
O=C(NNC(=O)C1C2CCCCC21)c1coc(=O)c(Br)c1 (stereo unspecified) | 14.6 | 54.0* | -0.6 | -0.5 | 5.9 | 85.7* | 50.4*
Fc1ccccc1-c1nc(NCC2CC2)nc2ccsc12 | 4.4 | 41.9* | -4.5 | · | 0.8 | 99.6* | 83.5*
O=C(c1ccc(F)cc1)n1ccc(-c2cnc(-c3ccccc3)s2)n1 | 22.1 | 46.6* | -0.9 | 3.4 | 2.4 | 81.3* | 59.3*
CCOc1ccc(CNC(=O)c2ccc3c(c2)N(CC)CCS3)cc1 | 6.2 | 70.9* | -0.2 | 10.6 | 3.4 | 122.3* | 88.2*
COc1ccc(Cn2c(/C=C/c3ccccc3)nc3ccccc32)cc1 | 14.8 | 48.2* | i | 1.6 | 0.6 | 168.6* | 137.9*
CC1(C(=O)Nc2ccc(Cl)c(Cl)c2)CCN1C(=O)Cc1cccc2ccccc12 (stereo unspecified) | -5.3 | 0.6 | -0.3 | · | 7.8 | · | ·
O=S1(=O)C=C[C@@H](CO)N1Cc1ccc(Br)cc1 | · | 2.5 | · | · | 11.8 | · | ·
CC(C)(CNC(=O)c1cc(-c2ccc(Cl)s2)nc2ccccc12)N1CCOCC1 | 19.3 | 62.1* | i | · | -9.9 | 11.9 | 8.6 | GDH-TPI dose=2.85*
CCn1c(/C=C/c2ccccc2)nc2ccccc21 | 65.2* | 57.6* | 0.9 | -3.4 | 4.9 | + | +
